{"source": "PubChem BioAssay AID2314", "about": "(National Center for Advancing Translational Sciences (NCATS), 2010)", "note": "Where “and” joins values, the source holds several entries; their conditions need not be identical. Equal values may be shown once. About 37,000 (12%) of roughly 300,000 compounds were called active. The sample as a whole holds a higher share of actives than the screen did. Unmarked numbers belong to inactive results. Cut-off read from the data, not from the text of the source: active = max response mostly above about 13% (no sharp cut-off); inactive = mostly below about 14%.", "data": [{"assay": "Cycloheximide Counterscreen for Small Molecule Inhibitors of Shiga Toxin; note: read at 38.3 µM for the half of the compounds with a filed dose; 0% is about no effect", "conditions": "cell reporter, cycloheximide protein synthesis inhibition counterscreen; hits give high values", "values": [{"smiles": "Cc1cccc(NC(=O)Cn2c(=O)n(Cc3ccccc3)c(=O)c3c(C)c(C)sc32)c1", "max response": "-2.17%"}, {"smiles": "CC(=O)Nc1ccc(NC(=O)C2CCCN(S(=O)(=O)c3ccc(Cl)cc3)C2)cc1", "note": "(stereo not given)", "max response": "-5.06%"}, {"smiles": "COc1ccccc1OCC(O)CN1CCOCC1", "note": "(stereo not given)", "max response": "-1.33%"}, {"smiles": "NS(=O)(=O)c1ccc(Nc2nc(-c3ccccc3)cs2)cc1", "max response": "18.5%"}, {"smiles": "O=C(c1cc(-c2cccc(O)c2)on1)N1CCc2ccccc2C1", "max response": "7.88%"}, {"smiles": "Cc1nc2ccccc2nc1N/N=C/c1ccc(O)cc1O", "max response": "25% (active)"}, {"smiles": "COc1ccc2c(Cl)c(-c3nnco3)sc2c1", "max response": "0.855%"}, {"smiles": "O=C(NC(=S)Nc1cc(C(F)(F)F)ccc1N1CCOCC1)c1ccc(-c2cccc(Cl)c2)o1", "max response": "12.2%"}, {"smiles": "Cc1cc(O)c(NC(=O)c2ccc(C)c([N+](=O)[O-])c2)cc1C", "max response": "40.4% (active)"}, {"smiles": "O=C(N/N=C/c1ccco1)c1ccc(NC(=O)C2CC2)cc1", "max response": "2.6%"}, {"smiles": "O=C(O)CCC(=O)Nc1ccc(N2CCOCC2)cc1", "max response": "-3.84%"}, {"smiles": "Cc1ccccc1NC(=O)C1CCCN(C(=O)NCc2ccccc2)C1", "note": "(stereo not given)", "max response": "-2.13%"}, {"smiles": "COc1ccc(Cc2nnc(SC)[nH]c2=O)cc1", "max response": "4.91%"}, {"smiles": "O=C(O)Cc1csc(-c2cccc(Oc3ccccc3)c2)n1", "max response": "-1.21% and 2.4%"}, {"smiles": "FC(F)(F)Oc1ccc(-c2cn3cccnc3n2)cc1", "max response": "50.9% (active)"}, {"smiles": "CN(Cc1ccccc1)CC(O)COc1ccc(CNCc2cc3ccccc3s2)cc1", "note": "(stereo not given)", "max response": "-1.23%"}, {"smiles": "CCCOc1ccc2c3c(c(=O)oc2c1OCCC)CCC3", "max response": "-3.41%"}, {"smiles": "Cc1n[nH]c(=O)n1-c1ccc(C(C)C)cc1", "max response": "4.16%"}, {"smiles": "COc1ccc(C(=O)NC2CC2)cc1OC1CCN(Cc2ccc(SC)cc2)CC1", "max response": "10.6%"}, {"smiles": "C=CCn1c(SCC(=O)NCC2CCCO2)nc2sc(C)c(C)c2c1=O", "note": "(stereo not given)", "max response": "-2.05%"}, {"smiles": "COc1ccc(-c2cc(=O)oc3cc(OC(C)C(=O)NCC4CCC(C(=O)O)CC4)ccc23)cc1", "note": "(stereo not given)", "max response": "-2.31%"}, {"smiles": "Cc1ccc(O)c(CNc2nc3ccccc3n2C)c1", "max response": "35% (active)"}, {"smiles": "O=C(Cn1c(N2CCN(C/C=C/c3ccccc3)CC2)nc2ccccc21)c1ccccc1", "max response": "8.47%"}, {"smiles": "N#CCOc1ccc(C2=NO[C@@H]3[C@@H]4C[C@@H]([C@H]5C(=O)N(c6ccc7c(c6)OCO7)C(=O)[C@@H]45)[C@H]23)cc1", "max response": "-3.49%"}, {"smiles": "CC(C)c1nc2sc3c(c2c(=O)n1N)CC(C)(C)OC3", "max response": "11.6%"}, {"smiles": "Cc1ccc(-c2nnc(SCC(=O)N/N=C/c3cccs3)n2-c2ccc(C)cc2)cc1", "max response": "-2.1%"}, {"smiles": "O=C(Cc1cccs1)Nc1nnc(SCc2ccc(F)cc2)s1", "max response": "-3.78%"}, {"smiles": "CCCC(=O)Nc1nc2ccc(NC(=O)c3cccnc3)cc2s1", "max response": "9.53%"}, {"smiles": "CCC(=O)N1c2ccc(S(=O)(=O)NCc3ccco3)cc2CC1C", "note": "(stereo not given)", "max response": "19.8%"}, {"smiles": "Cc1cccc(C(=O)N2CCc3c([nH]c4ccccc34)C2CC(C)C)n1", "note": "(stereo not given)", "max response": "26.8% (active)"}, {"smiles": "O=C(NC(=S)NC1CCSC1=O)c1ccccc1F", "note": "(stereo not given)", "max response": "24.5% (active)"}, {"smiles": "O=C(NC1=NCCS1)c1ccc(Cl)s1", "max response": "66.8% (active)"}, {"smiles": "CC1(C)C=C2[C@H]3CC[C@@H]4[C@@]5(C)CCC(=O)C(C)(C)[C@@H]5CC[C@@]4(C)[C@]3(C)CC[C@@]2(C(=O)O)CC1", "max response": "4.36%"}, {"smiles": "Cc1ccc(CNC(=O)c2ccc(CS(=O)Cc3cccc(Cl)c3)o2)cc1", "note": "(stereo not given)", "max response": "5.04%"}, {"smiles": "O=c1c2c3c(sc2n(CCN2CCCC2)c(=O)n1Cc1ccccc1)CCCCC3", "max response": "-3.62%"}, {"smiles": "O=C(N/C(=C/c1ccc(Cl)cc1)C(=O)N1CCCCC1)c1ccco1", "max response": "-0.943%"}, {"smiles": "Cc1cc(Cl)ccc1C(=O)C1CCCN(C(=O)c2nonc2C)C1", "note": "(stereo not given)", "max response": "-0.841%"}, {"smiles": "Cc1cccc(S(=O)(=O)CC(=O)Nc2nc(-c3ccccc3)cs2)c1", "max response": "-5.29%"}, {"smiles": "C/C(=N\\NC(=O)COc1c(C)cccc1C)c1cccs1", "max response": "6.57%"}, {"smiles": "COc1ccc(OC)c(NC(=O)CN(C)CCOc2ccc(Br)cc2)c1", "max response": "-3.46%"}, {"smiles": "Cc1ccccc1Nc1nc(N)nc(CSc2nnc3ccccn23)n1", "max response": "13.9% (active)"}, {"smiles": "O=C1c2ccccc2C(=O)c2c1cccc2N1CCN(CCO)CC1", "max response": "28.2% (active)"}, {"smiles": "CCOc1ccc(C(=O)Nc2ccc(S(=O)(=O)NCC3CCCO3)cc2)cc1OCC", "note": "(stereo not given)", "max response": "-3.06%"}, {"smiles": "C#CC(C)(C)NC(=O)c1cnc(-c2ccccc2)nc1-c1ccccc1", "max response": "1.23%"}, {"smiles": "Cc1ccc(C(=O)Nc2ccc(NC(=O)c3cccs3)cc2)c(C)c1", "max response": "3.31%"}, {"smiles": "O=C(COC(=O)c1ccc(O)cc1)Nc1nccs1", "max response": "9.78% (active)"}, {"smiles": "CC(C)(C)c1cnnn1-c1ccc([N+](=O)[O-])cc1", "max response": "6.21%"}, {"smiles": "COc1ccccc1N1N=C(c2cccs2)CC1c1ccccc1", "note": "(stereo not given)", "max response": "6.34%"}, {"smiles": "O=C(Nc1ccn(Cc2ccccc2)n1)c1n[nH]c([N+](=O)[O-])c1Cl", "max response": "47.7% (active)"}, {"smiles": "O=C(COc1ccc2c3c(c(=O)oc2c1)CCCC3)NCC(O)c1ccccc1", "note": "(stereo not given)", "max response": "-1.36%"}, {"smiles": "CCS(=O)(=O)Nc1ccc(C(=O)NCCSc2ccccc2)cc1", "max response": "30% (active)"}, {"smiles": "CCS(=O)(=O)N1CCC(N2CCN(c3ccccc3)CC2)CC1", "max response": "-2.51%"}, {"smiles": "CCOc1ccc(CN2CCNC(=O)C2CC(=O)NCCCC2CCCC2)cc1", "note": "(stereo not given)", "max response": "16.3%"}, {"smiles": "CCOc1cc(C2C(C(=O)c3ccco3)=C(O)C(=O)N2Cc2ccccc2)ccc1O", "note": "(stereo not given)", "max response": "4.82%"}, {"smiles": "Brc1ccccc1C1Nc2cccc3cccc(c23)N1", "max response": "-2.34%"}, {"smiles": "CC(C)Cc1cc(C(=O)NCCc2ccccc2)no1", "max response": "53.1% (active)"}, {"smiles": "Cc1ccc(S(=O)(=O)N2CCN(CC(=O)N/N=C/c3ccc(Br)s3)CC2)cc1", "max response": "-1.09%"}, {"smiles": "Cc1cc(NC(=O)CSc2nc(=O)cc(N)n2-c2ccc(F)cc2)no1", "max response": "-1.93%"}, {"smiles": "Cc1ccc(N(CC(=O)NC2CCCCC2)C(=O)CCCC(=O)Nc2ccccn2)c(C)c1", "max response": "-2.99%"}, {"smiles": "COC(=O)c1cccc(C(=O)N2CCC(CCC(=O)NCc3ccc(F)cc3)CC2)c1", "max response": "-0.695%"}, {"smiles": "O=C(N/N=C/c1ccco1)c1csc2c1CCCC2", "max response": "54.4% (active)"}, {"smiles": "CCOC(=O)Cc1csc(NC(=O)COc2ccc3c(C)cc(=O)oc3c2)n1", "max response": "5.78%"}, {"smiles": "C=CCn1c(=O)c(C(=O)Nc2ncccc2O)c(O)c2ccccc21", "max response": "0.679%"}, {"smiles": "O=C(CNC(=O)c1ccccc1)NCC(=O)OCC(=O)c1ccccc1", "max response": "-5.87%"}, {"smiles": "CC1CCN(S(=O)(=O)c2ccc3[nH]c(=O)ccc3c2)CC1", "max response": "0.735%"}, {"smiles": "Cc1ccc2c(C)c(C(=O)N(C)Cc3ccncn3)oc2c1C", "max response": "-3.14%"}, {"smiles": "CCC(Oc1ccccc1C)C(=O)Nc1ccc(S(=O)(=O)Nc2cc(C)on2)cc1", "note": "(stereo not given)", "max response": "-7.98%"}, {"smiles": "CS(=O)(=O)N(CC(=O)Nc1ccc(F)cc1F)c1cccc([N+](=O)[O-])c1", "max response": "1.91%"}, {"smiles": "C[N+](C)(C)CCNC(=O)c1cc[n+](Cc2ccccc2)c(/C=N/O)c1", "max response": "-2.41%"}, {"smiles": "Cc1cc(F)ccc1N1CCC(N2CCN(C)C(CCO)C2)CC1", "note": "(stereo not given)", "max response": "-1.8%"}, {"smiles": "Cc1ccc(CCCOC(=O)C[N+]2(C)CCCC2)cc1", "max response": "-2.71%"}, {"smiles": "N=C1/C(=C/c2cccn2-c2cccc([N+](=O)[O-])c2)C(=O)N=C2SC=CN12", "max response": "-2.19%"}, {"smiles": "CC1=NN(c2ccccc2)C(=O)C1C(=O)c1ccc([N+](=O)[O-])cc1", "note": "(stereo not given)", "max response": "20.6%"}, {"smiles": "COc1ccccc1NC(=O)CSc1nc2sc3c(c2c(=O)n1-c1ccccc1)CCN(C)C3", "max response": "33.2% (active)"}, {"smiles": "CONc1nc2nonc2nc1NOC", "max response": "-2.64%"}, {"smiles": "CCc1cccc(C)c1NS(=O)(=O)c1cc(Br)cnc1N", "max response": "-7.68%"}, {"smiles": "CCOc1ccc(NC(=O)c2ccccc2NS(C)(=O)=O)cc1", "max response": "15.1% (active)"}, {"smiles": "CCC(=O)Nc1cccc(C2=NOC3(C2)C[C@@H](C(N)=O)N(C(=O)c2cc([N+](=O)[O-])cc([N+](=O)[O-])c2C)C3)c1", "note": "(stereo not given in full)", "max response": "3.34%"}, {"smiles": "CCCn1nc(NS(=O)(=O)c2ccc(F)cc2)c2cc3ccccc3nc21", "max response": "-11.4%"}, {"smiles": "CC(C)(C)OC(=O)NC(Cc1ccccc1)C(=O)NC(CSC1CCCCO1)C(=O)NN", "note": "(stereo not given)", "max response": "-1.92%"}, {"smiles": "Cn1cnc(S(=O)(=O)Nc2ccc3c(c2)OCCO3)c1", "max response": "-2.48%"}, {"smiles": "COc1ccccc1C(=O)Nc1ccnn1C1CCN(C(=O)C(C)(C)C)CC1", "max response": "2.22%"}, {"smiles": "O=C(Nc1ccccc1)Nc1nc2ccccc2s1", "max response": "37.9% (active)"}, {"smiles": "COc1ccc(/C=N/Nc2nc3ccccc3o2)cc1OC", "max response": "32.2% (active)"}, {"smiles": "COc1ccc(C(=O)COC(=O)COc2ccc(C)c(C)c2)cc1", "max response": "-1.99%"}, {"smiles": "O=C(CSc1nc2ccccc2o1)N1CCN(c2ccc(Cl)cc2)CC1", "max response": "3.68%"}, {"smiles": "CCN(CC)S(=O)(=O)c1ccc(Cl)c(C(=O)NC(C)C(c2cccs2)N2CCCC2)c1", "note": "(stereo not given)", "max response": "3.13%"}, {"smiles": "CC(=O)Nc1ccc(C(=O)Nc2nc(-c3cc(C)n(Cc4ccccc4)c3C)cs2)cc1", "max response": "-2.65%"}, {"smiles": "CCOC(=O)c1c(NC(=O)c2ccc(S(=O)(=O)N(C)CC3CCCO3)cc2)sc2c1CC(C)(C)NC2(C)C", "note": "(stereo not given)", "max response": "-4.44%"}, {"smiles": "O=C(NCc1ccco1)C1(c2ccc(Cl)cc2)CCCC1", "max response": "-3.56%"}, {"smiles": "O=C1N=C(N2CCOCC2)CS1", "max response": "11.5%"}, {"smiles": "CCCCOc1ccc(-c2ncc(C(=O)OCC)c(N)n2)cc1", "max response": "42.2% (active)"}, {"smiles": "CCCN(CCC)c1ccc(C(O)c2nnc(-c3ccccc3)o2)cc1", "note": "(stereo not given)", "max response": "26.9%"}, {"smiles": "Cc1ccc(C(=O)Nc2nnc(-c3cccs3)s2)cc1C", "max response": "13.9%"}, {"smiles": "Clc1ccc(-c2nnc(SCc3nc4ccccc4s3)o2)cc1", "max response": "31.5% (active)"}]}]}
